NPC1 prom act: qHTS Assay for NPC1 Promoter Activators; Huh7 NPC1 promoter luciferase reporter, 24 h; Potency, µM (doses to about 9.22 µM), without a hit: at the top dose activation, actives largely listed as activators; 2.4% of 320,000 active; AID 485313, 2010; further: % of control where 0% means no effect; nearly all actives have a fitted effect of over 60% in size
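Quantitative HTS used a cell-based reporter: Huh7 cells stably bearing the NPC1 promoter upstream of luciferase were treated with compounds for 24 h, and promoter activation was read as luminescence.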
Rab9 prom act: qHTS Assay for Rab9 Promoter Activators; Huh7 Rab9 promoter-luciferase reporter, luminescence, 24 h; 2.8% of 320,000 active; Potency, µM (doses to about 9.22 µM), for the others: at the top dose activation, negative = inhibition, most hits filed as activators; further: % of control where 0% means no effect; nearly all actives have a fitted effect of over 60% in size
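Luminescence read-out: Huh7 cells stably expressing Rab9-luciferase, treated 24 h with compound at 37 °C, then lysed with luciferase reagent for 10 min at ambient before reading.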
SMN2 splice up: qHTS Assay for Enhancers of SMN2 Splice Variant Expression | HEK293 SMN2-luciferase splicing reporter, luminescence, 30-36 h | Potency, µM (doses to about 46.1 µM), for inactives: at the top dose activity change, positive = activation, most hits filed as activators | 2.8% of 210,000 active | AID 1458, 2008; further: % of control where 0% means no effect; nearly all actives have a fitted effect of over 55% in size
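qHTS luciferase splicing reporter: luminescence rises when SMN2 exon 7 is included in transfected HEK293 cells. Compound exposure lasted 30-36 h at 37C, with 4.5 mM final sodium butyrate as control, followed by a ONE-Glo read.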
FLuc modulator: qHTS profiling assay for firefly luciferase inhibitor/activator using purifed enzyme and Km concentrations of substrates (counterscreen for miR-21 project); 6.9% of 360,000 active; Potency, µM (titrated, usually from 57.5 µM), for inactives: at the highest dose activity change, negative = inhibition, usual class: inhibitors; Luciferin 4-monooxygenase (Photinus pyralis), P08659; purified FLuc, Km substrates, luminescence inhibition;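 further: plate controls were vehicle for no effect and reference inhibitor for full effect; nearly all actives have a fitted effect of over 55% in size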
Target sequence (P08659 whole entry, looked up): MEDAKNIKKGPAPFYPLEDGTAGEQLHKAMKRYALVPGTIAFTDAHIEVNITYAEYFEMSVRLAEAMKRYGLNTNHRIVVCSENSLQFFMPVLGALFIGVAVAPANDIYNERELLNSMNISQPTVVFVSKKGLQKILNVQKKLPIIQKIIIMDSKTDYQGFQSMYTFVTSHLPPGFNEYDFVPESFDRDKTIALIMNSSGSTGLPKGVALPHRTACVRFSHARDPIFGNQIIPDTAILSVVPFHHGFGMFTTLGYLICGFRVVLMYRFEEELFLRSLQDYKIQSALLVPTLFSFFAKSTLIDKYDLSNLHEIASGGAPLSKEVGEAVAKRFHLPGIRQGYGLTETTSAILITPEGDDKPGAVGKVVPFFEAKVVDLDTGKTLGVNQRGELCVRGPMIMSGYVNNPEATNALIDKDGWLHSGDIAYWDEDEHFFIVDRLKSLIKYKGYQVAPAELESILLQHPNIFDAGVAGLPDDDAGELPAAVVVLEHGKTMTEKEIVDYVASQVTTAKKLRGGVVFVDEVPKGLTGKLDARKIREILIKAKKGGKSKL
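Purified P. pyralis luciferase (10nM final) with 10uM D-luciferin and 10uM ATP (Km levels) in 50mM Tris acetate pH 7.5, 10mM Mg acetate, 0.01% Tween-20, 0.05% BSA; qHTS 6-point titration, ~60 µM downward; luminescence read.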
ELG1 genotox: qHTS screen for small molecules that induce genotoxicity in human embryonic kidney (HEK293T) cells expressing luciferase-tagged ELG1; Potency, µM (titrated, usually from 46 µM), for inactives: top-dose activity change, positive = activation, hits mostly activators; 1.3% of 330,000 active; HEK293T ELG1-luciferase reporter, luminescence, 16 h; further: % of control where 0% means no effect; nearly all actives have a fitted effect of over 60% in size
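Genotoxic stress is detected as increased luminescence from luciferase-tagged ELG1 in HEK293T cells, measured with ONE-Glo after a 16 hr treatment at 37 °C.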
* marks the source's active call; other numbers are inactive results; ? = inconclusive; . = not tested or not shown; [ ] = remark or other dose. A selection: hits, their analogues and other compounds. The true share with any hit is near 7.4%. The call rests on the fitted dose curve; in most records, active means well fitted curve in the direction sought with a large enough effect; inconclusive means small, poorly fitted or top-dose-only effect, or another doubt; inactive means no such curve, though single readings can be large; an effect the other way counts as inactive or inconclusive. Potency means the concentration at half of the fitted maximal effect.

SMILES	NPC1 prom act	Rab9 prom act	SMN2 splice up	FLuc modulator	ELG1 genotox
CN1C(=O)/C(=C/C=C2\SCCN2C)SC1=S	2.5µM*	3.2µM*	2.5µM*	1.9µM*	?
CCCC(=O)N(CCN1CCOCC1)c1nc2cc(C)c(C)cc2s1	2.5µM*	2.2µM*	.	-12%	?
CCOc1cccc(/C=C/c2ccc3cccc(O)c3n2)c1OC	3.2µM*	12%[1.84 µM]	.	4.8µM*	21µM*
O=C(Nc1cccc([N+](=O)[O-])c1)c1cc2ccccc2cc1O	3%	-40%	.	0.95µM*	15%
CCOC(=O)c1c(C)[nH]c(C(=O)COC(=O)C2CC2C)c1C (stereo not given)	3.5µM*	3.2µM*	?	3.4µM*	2.6µM*
CS(=O)(=O)n1nc(-c2ccc(Cl)cc2)nc1SCc1ccccc1	?	?	22%	.	15µM*
O=C(NCCCn1ccnc1)c1cc2c(s1)CCCCC2	8%	8%	9%	17µM*	?
O=C(NC(=S)N1CCOCC1)c1cn(-c2ccccc2)nc1-c1ccccc1	0%	1%	.	17µM*	-8%
CCc1ccc(N=C2NC(=O)/C(=C/c3ccc(OCC(=O)O)cc3)S2)cc1	2%	-11%	.	6µM*	-1%
COc1ccc(C(=O)Nn2c(SCC(=O)N3CCC(C)CC3)nc3ccccc3c2=O)cc1	0.4µM*	.	-79%	0.67µM*	?
C[C@@H]1CC=C[C@H]2[C@H]1C(=O)N(Cc1ccccc1)[C@H]2c1ccc(-c2cc3ccccc3s2)cc1F	?	?	.	1.7µM*	?
Cc1ccc(CNC(=O)c2nnn(Cc3ccc(F)cc3)c2N)cc1	.	.	6%	-2%	.
CC1CCCN(C(=O)c2ccc(NS(=O)(=O)c3ccc4[nH]c(=O)[nH]c4c3)cc2)C1 (stereo not given)	-2%	-8%	.	-1%	2%
CC(=O)c1cccc(NC(=O)Nc2ccccc2)c1	25%	16%	.	12µM*	2%
N/C(Cc1ccc(Cl)cc1Cl)=N\OC(=O)c1cccs1	4%	12%	-11%	-20%	0%
COc1ccc(-c2[nH]ncc2CN2CCCO2)cc1F	-4%	2%	.	0%	3%
CN(C)S(=O)(=O)c1ccc(NC(=O)c2ccccn2)cc1	2.5µM*	1.6µM*	11µM*	13µM*	?
Cc1cccc(-c2nnn3c2nc(NCCc2ccc(S(N)(=O)=O)cc2)c2cc(Cl)ccc23)c1	.	.	4%	-2%	.
Cc1ccc(OCCNc2cc(N3CCN(CCO)CC3)ccc2[N+](=O)[O-])cc1C	0%	-5%	-4%	24µM*	-2%
COc1cc2c(cc1OC)C(C)N(C(=O)c1cc(C)on1)CC2 (stereo not given)	-8%	-15%	.	3%	?
CC(=O)c1ccc(NC(=O)CCCN2C(=O)COc3ccc(C)cc32)cc1	-2%	7%	.	4%	1%
O=C(O)c1ccccc1C(=O)Nc1cccc([N+](=O)[O-])c1	-1%	-3%	.	2%	3%
Cc1cc(Cl)ccc1OCCCC(=O)NNC(=O)c1ccncc1	-2%	2%	.	?	-1%
COc1ccc(CCn2c(=O)c3ccccc3n(CC(=O)Nc3cccc(C)c3)c2=O)cc1OC	.	.	5%	6%	.
O=C(CCl)N(C/C=C/c1ccccc1)c1ccc2c(c1)OCCO2	-38%	-45%	-16%	24µM*	11%
SMILES	NPC1 prom act	Rab9 prom act	SMN2 splice up	FLuc modulator	ELG1 genotox
O=C(NC1CCCCC1)c1c[nH]c2ccc(S(=O)(=O)Nc3ccccc3F)cc2c1=O	.	.	-27%	?	.
CN(C)c1ccc(NC(=O)c2sc(SCC(=O)Nc3nccs3)nc2N)cc1	25%	?	69%	1.9µM*	?
O=C(Nc1cccc(NC(=O)c2ccccc2)n1)c1ccccc1	-1%	0%	.	9.5µM*	0%
N/C(=N\OC(=O)CCCOc1ccccc1)c1ccncc1	0%	-4%	10%	-2%	1%
O=c1cc(CO)oc2ccccc12	.	.	.	.	2%
CCc1ccc(NS(=O)(=O)c2ccc3[nH]cc(C(=O)NC4CCCC4)c(=O)c3c2)cc1	.	.	-18%	?	.
CC(C)c1ccc(NC(=O)COc2ccc(C3SCCS3)cc2)cc1	1%	-1%	.	-3%	0%
COc1ccc(-c2cc(=O)c3cc(O)ccc3o2)cc1	1.4µM*	1.6µM*	.	1.7µM*	5.8µM*
CC(=O)Nc1ccc(N=Cc2c(O)c(C(=O)Nc3ccccc3)cc3ccccc23)cc1	12%	22%	-8%	0.67µM*	-3%
O=C(Nc1ccc2c(c1)CCCN2C(=O)c1ccco1)c1cc([N+](=O)[O-])ccc1Cl	0%	-1%	.	4%	-40%
CC(C)=CC[C@@H](O)C1=CC(=O)c2c(O)ccc(O)c2C1=O	.	.	-99%	.	.
N#C/C(=C\c1ccc([N+](=O)[O-])cc1)c1ccccn1	1.6µM*	?	.	?	?
Nc1ccc2nn(-c3cc([N+](=O)[O-])ccc3O)nc2c1	11%	17%	.	0%	-4%
Cc1ccc2nc(NC(=O)c3ccc4c(c3)OCO4)sc2c1	1.6µM*	1.1µM*	11µM*	0.95µM*	14%
CC(=O)c1ccc(NC(=O)CSc2nnc(NC(=O)c3ccco3)s2)cc1	?	?	.	2.4µM*	?
C/C=C/C=C/C(=O)Nc1nccs1	4%	?	-6%[1.84 µM]	?	11%
CCc1cc(C(=O)N2CCCC(CNC(=O)c3ccc(-c4ccccc4)cc3)C2)no1 (stereo not given)	-4%	27%	.	12µM*	-5%
COc1ccc(C(=O)Nc2ccc3ncccc3c2)cc1	0.28µM*	0.28µM*	.	0.43µM*	0.65µM*
O=C1N(Cc2cccc(C(F)(F)F)c2)c2ccccc2S(=O)(=O)N1c1cccc(Cl)c1	.	.	.	1%	.
Cc1cc(C(=O)CSc2nnc(-c3ccncc3)n2-c2ccccc2)c(C)n1C	-2%	-6%	-11%	-6%	-3%
CCOc1ccc2nc(Cl)c(C3CC(c4ccccc4)=NN3C(=O)CCC(=O)O)cc2c1 (stereo not given)	.	.	-7%	?	.
CCN(CC(=O)Nc1ccc(NC(C)=O)cc1)C(=O)/C=C/c1ccc([N+](=O)[O-])cc1	5%	2%	.	?	-5%
CCOc1ccc(NC(=O)CS(=O)(=O)Cc2nc(-c3ccc(C)cc3)oc2C)cc1	.	.	2%	0%	.
CSc1ccc(N=Nc2c(C)[nH]n(C)c2=O)cc1	2%	18%	.	19µM*	?
O=C(Nc1ccccc1C(=O)N1CCOCC1)c1noc2c1CCCC2	3%	-3%	9%	0%	0%
CCCNc1c(F)c(F)c2c(C)c3ccccc3nc2c1F	?	?	13%	6µM*	?
CC(=O)c1cccc(NC(=S)NC(=O)c2ccc(Cl)cc2)c1	?	?	16µM*	13µM*	?

Screening data deposited in PubChem by National Center for Advancing Translational Sciences (NCATS).
